Pf growth 48h: inhibits P. falciparum growth in the first generation, 48 h | P. falciparum luciferase growth in erythrocytes, 48 h | Potency, µM (top dose mostly 28.7 µM), most hits filed as inhibitors | 310,000 tested, 5.9% active | AID 504832
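Parasite viability was followed by luminescence of a genomically integrated firefly luciferase. Cultures held 0.1% parasitemia at 2% hematocrit (final), incubated under 5% CO2 at 37 C.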
AmpC detergent: blocks E. coli AmpC beta-lactamase in detergent assay. P00811. AmpC hydrolysis of nitrocefin, absorbance 480 nm, 0.01% Triton. Potency, µM (top dose mostly 114 µM), hits mostly inhibitors. 370,000 tested, 0.041% active. AID 485294; note: nearly all actives have a fitted effect of over 25% in size
Target sequence (P00811 whole entry, looked up): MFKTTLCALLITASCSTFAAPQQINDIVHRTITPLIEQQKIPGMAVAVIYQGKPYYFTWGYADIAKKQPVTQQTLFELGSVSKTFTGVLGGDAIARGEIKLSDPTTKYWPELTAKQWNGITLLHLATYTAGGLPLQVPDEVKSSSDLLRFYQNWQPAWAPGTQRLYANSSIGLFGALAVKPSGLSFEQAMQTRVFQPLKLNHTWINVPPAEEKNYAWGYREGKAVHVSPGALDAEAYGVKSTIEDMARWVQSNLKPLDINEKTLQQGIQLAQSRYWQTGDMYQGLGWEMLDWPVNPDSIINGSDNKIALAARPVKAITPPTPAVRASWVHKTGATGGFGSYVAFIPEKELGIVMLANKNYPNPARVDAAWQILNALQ
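20 mM phosphate pH 7.0 + 0.01% (detergent screen) or 0.0001% Triton X-100; 5.3 nM AmpC reagent; cpd preinc 15 min RT; nitrocefin (800 uM stock) to start; A480 q20 s × 4 min; Activity was normalised to no-enzyme and no-compound control wells.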
AmpC no deterg: blocks E. coli AmpC beta-lactamase in detergent-free assay; AmpC nitrocefin hydrolysis, absorbance 480 nm, 0.0001% Triton; Potency, µM (highest dose often 57.1 µM), most hits filed as inhibitors; 330,000 tested, 0.52% active; note: nearly all actives have a fitted effect of over 20% in size
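AmpC (5.3 nM in the dispensed reagent) in 20 mM phosphate pH 7.0 with 0.01% (detergent screen) or 0.0001% Triton X-100 was preincubated with compounds for 15 min at room temperature. Nitrocefin was then added from an 800 uM solution, and hydrolysis was followed at 480 nm.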
Sm TGR inh: S. mansoni TGR enzyme inhibition; Q962Y6; purified TGR, DTNB reduction, TNB absorbance 405 nm; Potency, µM (highest dose often 114 µM), most hits filed as inhibitors; 360,000 tested, 3% active; AID 485364; note: nearly all actives have a fitted effect of over 60% in size
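First, TGR (20 nM dispensed) and NADPH were mixed with compound. Second, a 15 min room-temperature incubation followed. Third, further NADPH and then DTNB were added to start the reaction. Finally, TNB absorbance was monitored kinetically.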
SARS PLP yeast: SARS-CoV PLP inhibition in yeast; Potency, µM (highest dose often 32.9 µM), hits mostly activators; S. cerevisiae expressing SARS-CoV PLpro, growth rescue; 330,000 tested, 0.19% active; calls by dose curve; note: nearly all actives have a fitted effect of over 55% in size
Pf growth 96h: P. falciparum growth inhibition at 96 hours; P. falciparum luciferase reporter growth, 96 h; Potency, µM (titrated, usually from 28.7 µM), most hits filed as inhibitors; 320,000 tested, 6.9% active
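Infected RBCs, 2% Hct / 0.05% parasitemia final; luciferase-reporter P. falciparum; cpd 96 h, 37 C, 5% CO2; luciferase detection reagent; luminescence.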
Of the large screens only hits and unclear results are named; the others gave an inactive call. Hits are enriched below; roughly 12% of the tested compounds scored in any of these assays. Unless noted, calls come from the whole dose curve; as a rule, active = well fitted curve in the direction sought with a large enough effect; inconclusive = small, poorly fitted or top-dose-only effect, or another doubt; inactive = no such curve, though single readings can be large; an effect the other way counts as inactive or inconclusive.

NC(=S)N/N=C/c1ccc(-n2nncc2-c2ccc(Cl)cc2)cc1	SARS PLP yeast 10µM, Pf growth 96h inconclusive
CCC(=O)NC(c1cccs1)c1cc(Cl)c2cccnc2c1O (configuration not stated)	none
CCc1ccc(S(=O)(=O)Nc2c(C)nc3nc[nH]n3c2=O)cc1	AmpC detergent inconclusive
Cc1c2cnn(CC(=O)NCc3ccc(F)cc3)c(=O)c2c(C)n1Cc1ccccc1F	none (no result: Pf growth 48h, AmpC no deterg, SARS PLP yeast, Pf growth 96h)
CN(C)c1ccc(C(CN)c2c[nH]c3ccccc23)cc1 (configuration not stated)	Pf growth 48h 9.28µM, Pf growth 96h inconclusive
O=C1OCc2cc(-n3cccc3)ccc21	Pf growth 96h inconclusive
O=C(NC1CCCC1)c1ccc(CN2CCOCC2)cc1	none (no result: Pf growth 96h)
COc1ccc(NC(=O)COc2ccc(/C=C/c3cccc[n+]3C)cc2OC)cc1	Pf growth 48h 0.93µM
CCCCC(=O)NC(c1cccs1)c1cc(Cl)c2cccnc2c1O (configuration not stated)	Pf growth 48h 0.74µM
CN(C(=O)c1cc2nc(-c3ccco3)cc(C(F)(F)F)n2n1)C1CCCCC1	Sm TGR inh inconclusive
CCN(CC(=O)Nc1ccccc1SC)Cc1nc2ccccc2c(=O)[nH]1	none
Cc1nn(-c2ccc(N3CCCCC3)nn2)c(C)c1CCC(=O)NCc1ccccc1	none (no result: Pf growth 48h, AmpC no deterg, SARS PLP yeast, Pf growth 96h)
O=C(Nc1c2c(nc3ccccc13)CCCC2)c1cccc([N+](=O)[O-])c1	AmpC detergent inconclusive
Cc1ccc(-n2nnnc2SCC(=O)NCC2(N3CCCCC3)CCCCC2)c(C)c1	Pf growth 48h 10µM, Pf growth 96h 7.4µM
CCCc1cc(=O)[nH]c(SCC(=O)N2CCN(S(=O)(=O)c3ccc(C)cc3)C2)n1	AmpC detergent inconclusive, Pf growth 96h 13µM (no result: Pf growth 48h)
Cc1cc(C)n2c(Nc3ccccc3)c(-c3ccccc3)nc2n1	none (no result: Pf growth 48h, AmpC no deterg, SARS PLP yeast, Pf growth 96h)
CCOc1ccc(-c2csc(NNC3=NCCCCC3)n2)cc1	none
CCOc1ccc(Nc2c(S(=O)(=O)c3ccc(Cl)cc3)cnc3ccc(OCC)cc23)cc1	none (no result: Pf growth 48h, AmpC no deterg, SARS PLP yeast, Pf growth 96h)
O=C(N/N=C/c1ccccn1)c1cc(-c2ccccc2)nc2ccccc12	Pf growth 48h inconclusive, Pf growth 96h 13.1µM
Cc1ccccc1C(=O)NC1CCN(Cc2ccccc2)CC1	none
CCC(=O)Nc1c(S(=O)(=O)c2ccccc2)c2nc3ccccc3nc2n1C(C)c1ccccc1 (configuration not stated)	Pf growth 48h 12µM, AmpC detergent inconclusive, Pf growth 96h 12µM
COC(=O)C1=C(C#N)NC(C)=C(C(=O)OC(C)C)C1c1cccc([N+](=O)[O-])c1 (configuration not stated)	Pf growth 48h 7.6µM, Pf growth 96h 1.2µM (no result: AmpC detergent, AmpC no deterg, Sm TGR inh, SARS PLP yeast)
O=S(=O)(Nc1ccc2nc(C(F)(F)F)[nH]c2c1)c1ccccc1	Pf growth 48h 12µM
CCOc1ccc(S(=O)(=O)N2CCC(C(=O)NCCc3ccccc3)CC2)cc1	AmpC detergent inconclusive
CC(=O)c1c(C)oc2c1cc(NS(=O)(=O)c1ccc(C(=O)O)cc1)c1ccccc12	Pf growth 96h inconclusive
COc1cc(CCC(=O)N2CCN(S(=O)(=O)c3ccc(C)c(C)c3)CC2)cc(OC)c1OC	Pf growth 48h inconclusive, Pf growth 96h 4.65µM
Cn1c(=O)[nH]c(=O)c2c1nc(CN1CCN(c3cccc(Cl)c3)CC1)n2CCc1ccccc1	Pf growth 48h inconclusive, AmpC detergent inconclusive
CN1CCC(NC(=O)c2cccs2)CC1	AmpC no deterg 8.9µM
CCCCC[C@]12Cc3cc(OC)c(OC)cc3[C@H](O1)c1c(cc(C)oc1=O)O2	Pf growth 96h inconclusive
Cc1cc(C(=O)N2CCN(c3ccccc3)CC2)no1	Sm TGR inh inconclusive
Cc1ccc(C)c(N/C(N)=N/c2nc(C)cc(C)n2)c1	Pf growth 48h 11.7µM, Pf growth 96h inconclusive
OC1CCN(c2c3c(nc4cc(-c5cccc(F)c5)nn24)CCCC3)CC1	Pf growth 48h 9.3µM
Cc1cccc(-n2ncc3c(N4CCCC4)ncnc32)c1	none (no result: Pf growth 96h)
Cc1nn(CC(O)c2ccccc2)c(C)c1Br (configuration not stated)	AmpC detergent inconclusive, SARS PLP yeast inconclusive (no result: Pf growth 48h)
CCOC(=O)c1ccc(NC(=O)Nc2c[nH]c(=O)[nH]c2=O)cc1	none (no result: Pf growth 48h, AmpC no deterg, SARS PLP yeast, Pf growth 96h)
CC(C)c1nc2ccc(C(=O)NCCCN3CCN(c4ccccc4F)CC3)cc2o1	none (no result: Pf growth 48h, AmpC no deterg, SARS PLP yeast, Pf growth 96h)
Cc1ccc(C(=O)/C=C/c2ccco2)c(O)c1	Sm TGR inh 45µM, SARS PLP yeast inconclusive
CCOc1ccc(Sc2cc(C(=O)NCc3ccccc3Cl)c3ccccc3n2)cc1	none (no result: Pf growth 48h, AmpC no deterg, SARS PLP yeast, Pf growth 96h)
CC1CCc2c(sc(NC(=O)C3=COCCO3)c2C(N)=O)C1 (configuration not stated)	none
CCOC(=O)C1(CCCc2ccccc2)CCN(CCCn2cccn2)CC1	Pf growth 48h inconclusive, Pf growth 96h 10µM
COc1ccc([C@@H]2C[C@H](c3ccccc3)Oc3cc(OC)c(OC)c(OC)c32)cc1	Pf growth 48h 9.3µM, Pf growth 96h inconclusive
COc1cccc(C(=O)/C=C/Nc2ccc(S(=O)(=O)Nc3ncccn3)cc2)c1	Pf growth 96h inconclusive
Cc1ccc(CNc2ccc3c(c2)OCO3)cc1	Pf growth 48h inconclusive, Sm TGR inh 45µM (no result: AmpC no deterg, SARS PLP yeast)
N#CC1=C(N)NC(SCC(=O)c2ccc(Br)cc2)=C(C#N)C12CCCCC2	Pf growth 48h inconclusive, Pf growth 96h 14.7µM
CCOC(=O)c1c(C)n(C)c2ccc(O)c(CN3CCCCC3)c12	Pf growth 48h inconclusive, AmpC detergent inconclusive (no result: Pf growth 96h)
CCCN(CCC)CCCNc1ccc(C(=O)Nc2cccc(OC)c2)cc1[N+](=O)[O-]	Pf growth 48h 1.5µM
CCSC1=C(C#N)C2(CCCCC2)C(C#N)=C(N)N1	none (no result: Pf growth 96h)
COc1nccnc1NS(=O)(=O)c1ccc(NC(=S)NC(=O)c2ccc(F)cc2)cc1	Sm TGR inh 45µM
COc1cc(F)ccc1S(=O)(=O)N1CCN(Cc2ccccc2)CC1	Pf growth 96h inconclusive
O=C1CSC(c2cn(-c3ccccc3)nc2-c2ccccc2)N1Cc1ccco1 (configuration not stated)	Pf growth 48h 13µM, AmpC no deterg inconclusive, Sm TGR inh inconclusive, SARS PLP yeast inconclusive, Pf growth 96h 2.9µM
COc1cccc(OC)c1C(=O)NC(=S)Nc1cc(-c2nc3ccccc3[nH]2)ccc1Cl	Pf growth 48h 4.1µM, Pf growth 96h inconclusive
O=C(CSCc1ccc([N+](=O)[O-])cc1)Nc1ccc(S(=O)(=O)N2CCCCCC2)cc1	Pf growth 48h inconclusive, Pf growth 96h 10µM
Cc1ccc(CNC(=O)c2nc(S(=O)(=O)Cc3ccc(C)cc3)ncc2Cl)cc1	Sm TGR inh inconclusive (no result: Pf growth 48h, AmpC no deterg, SARS PLP yeast, Pf growth 96h)
Cc1sc2ncnc(NCC(O)c3ccc([N+](=O)[O-])cc3)c2c1C (configuration not stated)	Pf growth 48h 9.28µM, Pf growth 96h inconclusive
COc1ccc(-c2cn3cccnc3n2)cc1NC(=O)c1ccc(Br)o1	Pf growth 96h 10µM
